Drawing on publication PMC8384837, “Expanding the binding specificity for RNA recognition by a PUF domain”, this text covers binding signal for 14 sequences.

Numbering of substitutions follows the chain as printed.

Common to all, as to assay: yeast three-hybrid, YBZ-1, SC-Leu-His + 0.5 mM 3-AT, 4 days
What all share (conditions): tags: N-Gal4 AD-HA kept; label: inside an RPR1-promoter hybrid RNA with tandem MS2 sites; ssRNA

The target of one assay is PUM1 PUF domain R5-RHN (Homo sapiens, UniProt Q14671 828-1176, C1007R;R1008H;Q1011N). In short, it runs like this: (§1)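 The interaction score is the logarithmic change in variant frequency from input to selection. It uses log2, with a pseudocount of 1 for absent variants, and frequencies came from PCR-amplified, Illumina-sequenced repeat regions. The libraries were Pumilio-1 PUF domains randomized at the three base-contacting residues per repeat, co-expressed with matching RNA elements in strain YBZ-1 (LexA–MS2 coat fusion, HIS3 reporter). Plating lasted four days on SC-Leu (input) or SC-Leu-His + 0.5 mM 3-AT (selection).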

For the next assay, the target named is PUM1 PUF domain R1-KRF (Homo sapiens, UniProt Q14671 828-1176, S863K;Q867F). In short, it runs like this: as §1
For the next assay, the target named is PUM1 PUF domain R1-QTR (Homo sapiens, UniProt Q14671 828-1176, S863Q;R864T;Q867R). In short, it runs like this: as §1
For a further assay, the target named is PUM1 PUF domain R7-RRL (Homo sapiens, UniProt Q14671 828-1176, S1079R;N1080R;E1083L). In short, it runs like this:
as §1

The next assay deals with PUM1 PUF domain R7-TIV (Homo sapiens, UniProt Q14671 828-1176, S1079T;N1080I;E1083V). The method, boiled down:
as §1

The next assay has as its target PUM1 PUF domain R3-VFD (Homo sapiens, UniProt Q14671 828-1176, C935V;R936F;Q939D). The method, boiled down:
as §1

The next assay concerns the target PUM1 PUF domain R3-KPV (Homo sapiens, UniProt Q14671 828-1176, C935K;R936P;Q939V). The method, boiled down:
as §1

The target of a further assay is PUM1 PUF domain R8-RFR (Homo sapiens, UniProt Q14671 828-1176, N1122R;Y1123F;Q1126R). The method, boiled down: as §1
The target of a further assay is PUM1 PUF domain R4-GPH (Homo sapiens, UniProt Q14671 828-1176, N971G;H972P;Q975H). The method, boiled down: as §1
The target in the next assay is PUM1 PUF domain R4-WSG (Homo sapiens, UniProt Q14671 828-1176, N971W;H972S;Q975G). In short, it runs like this: as §1
The target of another assay is PUM1 PUF domain R1-RWD (Homo sapiens, UniProt Q14671 828-1176, S863R;R864W;Q867D). The method, boiled down:
as §1

In another assay the target is PUM1 PUF domain R5-KYS (Homo sapiens, UniProt Q14671 828-1176, C1007K;R1008Y;Q1011S). The method, boiled down: as §1
For another assay, the target named is PUM1 PUF domain R5-RRD (Homo sapiens, UniProt Q14671 828-1176, C1007R;Q1011D). The method, boiled down:
as §1

A further assay addresses PUM1 PUF domain R3-CRM (Homo sapiens, UniProt Q14671 828-1176, Q939M). In short, it runs like this:
as §1

The target of another assay is T1, PUM1 PUF domain R6-NYV (Homo sapiens, UniProt Q14671 828-1176, Q1047V).
T1 sequence: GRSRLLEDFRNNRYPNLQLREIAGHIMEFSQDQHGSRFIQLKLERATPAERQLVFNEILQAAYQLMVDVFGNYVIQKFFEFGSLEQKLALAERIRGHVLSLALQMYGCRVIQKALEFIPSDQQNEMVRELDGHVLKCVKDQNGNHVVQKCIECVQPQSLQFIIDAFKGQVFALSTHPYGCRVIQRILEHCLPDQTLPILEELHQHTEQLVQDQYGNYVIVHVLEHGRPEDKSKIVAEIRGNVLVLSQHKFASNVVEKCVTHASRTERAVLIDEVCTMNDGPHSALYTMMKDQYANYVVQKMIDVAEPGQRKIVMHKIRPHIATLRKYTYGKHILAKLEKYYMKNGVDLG
The method, boiled down:
as §1

The target of the next assay is T2, PUM1 PUF domain R6-QRS (Homo sapiens, UniProt Q14671 828-1176, N1043Q;Y1044R;Q1047S).
T2 sequence: T1 sequence with N216Q, Y217R, V220S
In short, it runs like this:
as §1

The next assay deals with PUM1 PUF domain R3-IFT (Homo sapiens, UniProt Q14671 828-1176, C935I;R936F;Q939T). In short, it runs like this:
as §1

The next assay addresses PUM1 PUF domain R8-EWK (Homo sapiens, UniProt Q14671 828-1176, N1122E;Y1123W;Q1126K). In short, it runs like this:
as §1

In the next assay the target is PUM1 PUF domain R3-YRE (Homo sapiens, UniProt Q14671 828-1176, C935Y;Q939E). The method, boiled down: as §1
In a further assay the target is PUM1 PUF domain R3-RCS (Homo sapiens, UniProt Q14671 828-1176, C935R;R936C;Q939S). The method, boiled down:
as §1

Take “GGCUAGAACUAGUGGAUCCCCCGGCGCCCGGCGGCUCGAGCCCGGGUAAGUGUGAAUAGUCUGCAUGCCGCCGGGCGCCAUGCCUGCAGGUCGACUCUAGAAAACAUG”: the binding signal with PUM1 PUF domain R5-RHN was 4.79 log2 enrichment (interaction score).

As for “GGCUAGAACUAGUGGAUCCCCCGGCGCCCGGCGGCUCGAGCCCGGGUAAGUGUAAAUCGUCUGCAUGCCGCCGGGCGCCAUGCCUGCAGGUCGACUCUAGAAAACAUG”, the binding signal in the assay with PUM1 PUF domain R1-KRF is 3.25 log2 enrichment (interaction score); with PUM1 PUF domain R1-QTR, 2.41 log2 enrichment (interaction score).

Take “GGCUAGAACUAGUGGAUCCCCCGGCGCCCGGCGGCUCGAGCCCGGGUAAGUUUAAAUAGUCUGCAUGCCGCCGGGCGCCAUGCCUGCAGGUCGACUCUAGAAAACAUG”: the binding signal was 6.01 log2 enrichment (interaction score) with PUM1 PUF domain R7-RRL and 2.5 log2 enrichment (interaction score) with PUM1 PUF domain R7-TIV.

For the sequence “GGCUAGAACUAGUGGAUCCCCCGGCGCCCGGCGGCUCGAGCCCGGGUAAGUGUAAUUAGUCUGCAUGCCGCCGGGCGCCAUGCCUGCAGGUCGACUCUAGAAAACAUG”, the figures for the binding signal with PUM1 PUF domain R3-VFD and with PUM1 PUF domain R3-KPV were 5.14 log2 enrichment (interaction score) and 3.62 log2 enrichment (interaction score), respectively.

For “GGCUAGAACUAGUGGAUCCCCCGGCGCCCGGCGGCUCGAGCCCGGGUAAGUGUAACUAGUCUGCAUGCCGCCGGGCGCCAUGCCUGCAGGUCGACUCUAGAAAACAUG”, in the assay with PUM1 PUF domain R3-VFD, the binding signal was 2.56 log2 enrichment (interaction score).

With “GGCUAGAACUAGUGGAUCCCCCGGCGCCCGGCGGCUCGAGCCCGGGUAAGCGUAAAUAGUCUGCAUGCCGCCGGGCGCCAUGCCUGCAGGUCGACUCUAGAAAACAUG”, the binding signal with PUM1 PUF domain R8-RFR is 6.81 log2 enrichment (interaction score).

Turning to “GGCUAGAACUAGUGGAUCCCCCGGCGCCCGGCGGCUCGAGCCCGGGUAAGUGUAUAUAGUCUGCAUGCCGCCGGGCGCCAUGCCUGCAGGUCGACUCUAGAAAACAUG”, the figures for the binding signal with PUM1 PUF domain R4-GPH and with PUM1 PUF domain R4-WSG were 1.26 log2 enrichment (interaction score) and 3.48 log2 enrichment (interaction score), respectively.

“GGCUAGAACUAGUGGAUCCCCCGGCGCCCGGCGGCUCGAGCCCGGGUAAGUGUAAAUGGUCUGCAUGCCGCCGGGCGCCAUGCCUGCAGGUCGACUCUAGAAAACAUG”: the binding signal in the assay with PUM1 PUF domain R1-RWD was 2.32 log2 enrichment (interaction score).

Consider “GGCUAGAACUAGUGGAUCCCCCGGCGCCCGGCGGCUCGAGCCCGGGUAAGUGUCAAUAGUCUGCAUGCCGCCGGGCGCCAUGCCUGCAGGUCGACUCUAGAAAACAUG”, for which the binding signal with PUM1 PUF domain R5-KYS is 3.71 log2 enrichment (interaction score); with PUM1 PUF domain R5-RRD, 5.76 log2 enrichment (interaction score).

With “GGCUAGAACUAGUGGAUCCCCCGGCGCCCGGCGGCUCGAGCCCGGGUAAGUGUACAUAGUCUGCAUGCCGCCGGGCGCCAUGCCUGCAGGUCGACUCUAGAAAACAUG”, the binding signal with PUM1 PUF domain R4-WSG is 2.7 log2 enrichment (interaction score).

With “GGCUAGAACUAGUGGAUCCCCCGGCGCCCGGCGGCUCGAGCCCGGGUAAGUGUAAAUAGUCUGCAUGCCGCCGGGCGCCAUGCCUGCAGGUCGACUCUAGAAAACAUG”, the binding signal was 6.72 log2 enrichment (interaction score) with PUM1 PUF domain R8-RFR; 3.01 log2 enrichment (interaction score) in the assay with PUM1 PUF domain R3-CRM; 4.16 log2 enrichment (interaction score) with PUM1 PUF domain R4-GPH; 6.45 log2 enrichment (interaction score) with PUM1 PUF domain R3-VFD; 4.01 log2 enrichment (interaction score) with PUM1 PUF domain R6-NYV; 4.63 log2 enrichment (interaction score) with PUM1 PUF domain R6-QRS. In addition, the binding signal with PUM1 PUF domain R4-WSG is 1.85 log2 enrichment (interaction score); with PUM1 PUF domain R3-IFT, 4.66 log2 enrichment (interaction score); with PUM1 PUF domain R5-KYS it was 2.35 log2 enrichment (interaction score); in the assay with PUM1 PUF domain R8-EWK it was 3.5 log2 enrichment (interaction score); with PUM1 PUF domain R5-RRD it was 2.72 log2 enrichment (interaction score).

For the sequence “GGCUAGAACUAGUGGAUCCCCCGGCGCCCGGCGGCUCGAGCCCGGGUAAGUCUAAAUAGUCUGCAUGCCGCCGGGCGCCAUGCCUGCAGGUCGACUCUAGAAAACAUG”, in the assay with PUM1 PUF domain R7-RRL, the binding signal is 5.23 log2 enrichment (interaction score).

In the case of “GGCUAGAACUAGUGGAUCCCCCGGCGCCCGGCGGCUCGAGCCCGGGUAAGUGUUAAUAGUCUGCAUGCCGCCGGGCGCCAUGCCUGCAGGUCGACUCUAGAAAACAUG”, the binding signal with PUM1 PUF domain R5-RRD was 5.74 log2 enrichment (interaction score).

With “GGCUAGAACUAGUGGAUCCCCCGGCGCCCGGCGGCUCGAGCCCGGGUAAGUGUAAGUAGUCUGCAUGCCGCCGGGCGCCAUGCCUGCAGGUCGACUCUAGAAAACAUG”, the figures for the binding signal with PUM1 PUF domain R3-CRM, with PUM1 PUF domain R3-YRE and with PUM1 PUF domain R3-RCS were 1.46 log2 enrichment (interaction score), 3.13 log2 enrichment (interaction score) and 4.81 log2 enrichment (interaction score), respectively.
